Screening results deposited in PubChem by The Scripps Research Institute Molecular Screening Center.
GSTO1 counter: blocks human GSTO1 in RBBP9 counter-screen; recombinant GSTO1, activity-based probe fluorescence polarization; inhibition, % at 5.96 µM; 300,000 tested, 1.1% active;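 active = inhibition above the campaign mean inhibition plus 3 SD, cut at about 35% in these data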
LYPLA2 counter: counter-screen for PME1 inhibitors: inhibitors of human LYPLA2; O95372; recombinant LYPLA2, FP-Rh probe fluorescence polarization; inhibition, % at 5.9 µM; 320,000 tested, 0.38% active;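 active = inhibition above the screen-wide mean plus 3 SD, limit set per campaign, cut at about 26% in these data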
PAD4 inh: inhibitors of human PAD4 | recombinant PAD4, RCA probe fluorescence polarization | AID 485272 | inhibition, % at 6.36 µM | 330,000 tested, 0.41% active | Q9UM07;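 active = percent inhibition above a cutoff equal to the mean of all tested compounds plus 3 SD, cut at about 15% in these data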
LYPLA1 inh: blocks human lysophospholipase 1, a PME1 counter-screen. O75608. recombinant LYPLA1, FP-Rh probe fluorescence polarization. inhibition, % at 5.9 µM. 320,000 tested, 0.16% active. AID 2174;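 active = inhibition above the mean of all tested compounds plus 3 SD, set per campaign, cut at about 14% in these data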;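 also: inhibitors block serine hydrolase probe labeling of LYPLA1 so polarization falls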
Target sequence (O75608 whole entry, looked up): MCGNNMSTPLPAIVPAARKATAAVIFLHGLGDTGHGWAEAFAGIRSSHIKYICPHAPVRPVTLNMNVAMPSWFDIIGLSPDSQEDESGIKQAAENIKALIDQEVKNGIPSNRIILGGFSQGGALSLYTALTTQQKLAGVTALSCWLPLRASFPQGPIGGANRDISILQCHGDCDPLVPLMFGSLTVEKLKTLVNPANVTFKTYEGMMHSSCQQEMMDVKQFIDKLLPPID
PME-1 primary: blocks human protein phosphatase methylesterase 1; Q9Y570; recombinant PME-1, FP-Rh probe fluorescence polarization; inhibition, % at 5.9 µM; 320,000 tested, 0.53% active; AID 2130;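 active = inhibition above the campaign mean of all compounds plus 3 SD, cut at about 26% in these data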;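 also: competitive labeling of PME-1 active site by serine hydrolase directed probe; inhibitors block probe labeling so polarization falls and inhibition rises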
Target sequence (Q9Y570 whole entry, looked up): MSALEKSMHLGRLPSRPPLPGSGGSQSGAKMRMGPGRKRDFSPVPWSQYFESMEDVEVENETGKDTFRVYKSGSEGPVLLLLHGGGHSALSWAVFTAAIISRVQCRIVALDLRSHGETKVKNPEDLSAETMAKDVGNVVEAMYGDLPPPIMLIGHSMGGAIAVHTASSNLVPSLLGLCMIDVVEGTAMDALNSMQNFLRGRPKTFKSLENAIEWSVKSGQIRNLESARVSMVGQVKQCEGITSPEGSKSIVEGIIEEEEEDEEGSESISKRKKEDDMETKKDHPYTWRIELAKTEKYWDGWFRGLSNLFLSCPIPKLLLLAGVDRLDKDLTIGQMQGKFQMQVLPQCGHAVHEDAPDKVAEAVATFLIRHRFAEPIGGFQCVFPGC
Fam108B counter: counter-screen for RBBP9 inhibitors: inhibitors of mouse Fam108B | recombinant Fam108B, FP-Rh probe fluorescence polarization | inhibition, % at 9.51 µM | 300,000 tested, 0.33% active;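 active = inhibition above the screen mean inhibition plus 3 SD, computed separately per campaign, cut at about 18% in these data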;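 also: inhibitors lower polarization as less probe binds the enzyme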
GSTO1 inh conf: confirmation of human GSTO1 inhibitors; shares compounds with GSTO1 counter; recombinant GSTO1, probe fluorescence polarization; inhibition, % at 5.96 µM; 2,400 tested, 54% active; AID 2176;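 active = inhibition above the primary screen's cutoff, its mean inhibition plus 3 SD, cut at about 35% in these data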;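 also: loss of polarization as inhibitors block binding of rhodamine sulfonate ester activity probe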
Of the large screens only hits and unclear results are named; the others gave an inactive call (follow-up assays come after a bar, where shown). Shown are actives, neighbours in structure and some others; about 1.8% of the full set was active somewhere.

CN(C)c1ccc(O)c2c1CC1CC3[C@@H](N(C)C)C(=O)C(C(N)=O)=C(O)[C@]3(O)C(=O)C1=C2O (stereo partly drawn)	GSTO1 counter 40 | GSTO1 inh conf inactive
O=C(COC(=O)c1ccc([N+](=O)[O-])s1)NCc1ccc(F)cc1	GSTO1 counter 43 | GSTO1 inh conf inactive
COc1ccc(S(=O)(=O)N2CCOc3ccccc32)cc1	none
CCN(CC)c1ccc(NS(=O)(=O)c2ccc(OC)cc2)cc1	GSTO1 counter 56 | GSTO1 inh conf 56
CC(NC(=O)C1=CC=CN2CCS(=O)(=O)N=C12)c1ccc(Cl)cc1Cl (stereo not drawn)	none (no result: GSTO1 counter, Fam108B counter)
CCOc1ccc(CNc2ccc(N3CCCC3)cc2)cc1	GSTO1 counter 66 | GSTO1 inh conf 55
Cc1ccc(/C=C/C(=O)N2CC(C)CC(C)C2)o1 (stereo not drawn)	none
CCOC(=O)N1CC=C2C(C#N)=C(N)C(C#N)(C#N)[C@H](c3ccsc3)[C@H]2C1	none
CCc1ccc2c(c1)c(N=NC1=NC(=O)CS1)c(O)n2CC	none
O=C(OCn1ncc(Cl)c(Cl)c1=O)c1ccc(F)cc1	GSTO1 counter 44 | GSTO1 inh conf inactive
Cc1cc(NC(=O)c2cc(C(C)C)on2)no1	none
O=C(CNC(=O)c1ccccc1)NCCc1ccc(O)c(O)c1	GSTO1 counter 75 | GSTO1 inh conf inactive
CCOC(=O)C1=C(CS(=O)(=O)c2ccccc2)NC(=O)NC1c1ccc(OC)c(OC)c1 (stereo not drawn)	none
Cc1ccc2oc(=O)c(/C=C(\O)c3cccs3)nc2c1	GSTO1 counter 40 | GSTO1 inh conf inactive
CC(CCc1ccccc1)NC(=O)COC(=O)c1cc(NS(=O)(=O)c2ccc(Cl)c([N+](=O)[O-])c2)ccc1O (stereo not drawn)	GSTO1 counter 43 | GSTO1 inh conf 49
COc1ccccc1N(O)C1CC(=O)N(c2ccc(F)cc2)C1=O (stereo not drawn)	GSTO1 counter 57 | GSTO1 inh conf inactive
O=C1NN(c2ccccc2)C(=O)/C1=C/c1cccs1	GSTO1 counter 63 | GSTO1 inh conf inactive
CCCCOc1ccc(C2OC34CCCCC3C(C#N)(C#N)C2(C#N)C(=N)O4)cc1 (stereo not drawn)	none
CC(C)c1cccc(C(C)C)c1NC(=O)CN1C(=O)NC2(CCCC2)C1=O	none
Cc1cc2nn(-c3cccc4ccccc34)nc2cc1N	none
C=COc1ccc(N2C(=O)c3ccccc3OC2C)cc1 (stereo not drawn)	none
O=c1[nH]c(=O)n(C2CCCCCC2)c(O)c1C=NCc1ccc(F)cc1	none
COc1ccc(CCNC(=O)c2c[nH]c3ccccc3c2=O)cc1OC	none
COc1cccc(N=Nc2ccc(O)c3ncccc23)c1	GSTO1 counter 39 | GSTO1 inh conf inactive
CCCOc1ccc(/C(O)=C2/C(=O)C(=O)N(c3cc(C)on3)C2c2ccc(C(=O)OC)cc2)cc1 (stereo not drawn)	none
CCC(NC(=O)NCc1ccccc1)(C(F)(F)F)C(F)(F)F	none
Cc1cc(=O)[nH]c(N/N=C/c2ccc(O)c(O)c2)n1	GSTO1 counter 42 | GSTO1 inh conf inactive
O=[N+]([O-])c1cc([N+](=O)[O-])c2cccnc2c1Oc1ccccc1O	GSTO1 counter 50 | GSTO1 inh conf inactive
Cc1[nH]n(-c2ccccc2)c(=O)c1C(C[N+](=O)[O-])c1ccc(Br)cc1 (stereo not drawn)	GSTO1 counter 45 | GSTO1 inh conf inactive
Nc1c(C(=O)OCC2CCCO2)c2nc3ccccc3nc2n1C1CCCCC1 (stereo not drawn)	GSTO1 counter 67 | GSTO1 inh conf inactive
COC(=O)C(N)Cc1ccc(O)c(O)c1 (stereo not drawn)	GSTO1 counter 90 | GSTO1 inh conf inactive
CC(=O)OCCCNc1cc(Sc2nc3ccccc3s2)c2nonc2c1[N+](=O)[O-]	GSTO1 counter 45 | GSTO1 inh conf inactive
COc1cccc(NS(=O)(=O)NC(=O)c2c(C)[nH]c3ccccc23)c1	none
CCOC(=O)N1CCN(C(=O)CCN2C(=O)/C(=C\c3cccc(OC)c3)SC2=S)CC1	none
O=[N+]([O-])c1ccc(O)c(C=Nc2ccc3oc(Cc4ccc(Cl)cc4)nc3c2)c1	GSTO1 counter 41 | GSTO1 inh conf inactive
CC(C)=CCc1c(O)c(CC=C(C)C)c2c(c1O)-c1cc(O)c(O)cc1CC2	GSTO1 counter 39 | GSTO1 inh conf inactive
NCCCC[C@H](N)c1nnc([C@H](CCC(=O)O)NC(=O)C2CCNCC2)o1	none
Cc1cc(C)c(NC(=O)CN2C(=O)NC3(CCCCC3)C2=O)c(Cl)c1	GSTO1 counter 54 | GSTO1 inh conf inactive
Cc1ccc(OC(=O)CCC(=O)NC(C)c2ccccc2)cc1 (stereo not drawn)	none
CC(=O)Nc1ccc(Sc2ccccc2C(=O)O)cc1	none
COc1ccc(CCC2(C)NC(=O)N(C(C)C(=O)N3c4ccccc4CC3C)C2=O)cc1 (stereo not drawn)	none (no result: GSTO1 counter, Fam108B counter)
CC(C)CC(NC(=O)c1cccs1)c1nnc(SCc2ccc(Cl)c(Cl)c2)n1C (stereo not drawn)	none
O=C1/C(=C/c2cccnc2)SC(=S)N1Nc1ccccc1	GSTO1 counter 52 | GSTO1 inh conf inactive
CC1=NN(c2ccc(C)c(C)c2)C(=O)C1C(c1cccc(O)c1)C1C(=O)N(c2ccc(C)c(C)c2)N=C1C (stereo not drawn)	GSTO1 counter 51, PAD4 inh 77, PME-1 primary 34 | GSTO1 inh conf inactive
O=C(NCc1ccc(Cl)cc1)C(=O)NCC1OCCCN1S(=O)(=O)c1cccs1 (stereo not drawn)	none
CC(C)c1onc(C(=O)NCc2cccs2)c1[N+](=O)[O-]	GSTO1 counter 41 | GSTO1 inh conf inactive
CN(C)c1ccc(CC2C(=O)Nc3ccccc32)cc1 (stereo not drawn)	GSTO1 counter 48 | GSTO1 inh conf inactive
O=C(CSc1nc2ncc(Br)cc2[nH]1)Nc1ccc2c(c1)OCO2	GSTO1 counter 45 | GSTO1 inh conf 53
O=C(O)C1=NN(c2ccccc2)C(=O)CC1	none
COc1ccc(/C=N/NC(=O)c2ccc[nH]2)cc1	none
Cc1cc(C(=O)CN2C(=O)c3ccccc3S2(=O)=O)c(C)n1CC1CCCO1 (stereo not drawn)	GSTO1 counter 73 | GSTO1 inh conf inactive
O=c1c(Cl)c(Cl)cnn1Cc1ccc(F)cc1	none
Oc1cccc(/C=N/NC(=S)NCCN2CCOCC2)c1O	GSTO1 counter 88 | GSTO1 inh conf 58
O=C(c1cccnc1)N1N=C(c2cccs2)CC1c1ccc(F)cc1 (stereo not drawn)	none
COc1ccc2[nH]cc(C(=O)CCl)c2c1	GSTO1 counter 83 | GSTO1 inh conf 100
CC(=O)NCCc1cnc[nH]1	GSTO1 counter 47 | GSTO1 inh conf inactive
Brc1cc2c(cc1/C=N/Nc1nc3ccccc3s1)OCO2	none
Cc1cccc(CC(=O)Nc2ccon2)c1	GSTO1 counter 59 | GSTO1 inh conf inactive
CC(=O)Nc1ccc(Sc2ccccc2C(=O)O)cn1	GSTO1 counter 44 | GSTO1 inh conf inactive
CCCCN(C(=O)c1cccc(-n2cccc2)c1)c1c(N)n(Cc2ccccc2)c(=O)[nH]c1=O	GSTO1 counter 58 | GSTO1 inh conf inactive
